According to the supplement of paper PMC10670038:
Structures can show the parent of a compound that is named as a salt. ± gives the standard deviation of the averaged measurements. Whole data set: some 2,000 compounds, median “relative cell viability vs DMSO, compound alone” near 1.1, cut for the lowest 2% near 0.29. The entries come from a sample that favours the lowest values as a whole.

The molecules below were run on TE10 (assay: relative cell viability vs DMSO, compound alone (fraction); TE10 is an esophageal squamous carcinoma line; higher = less cytotoxic). Conditions: 2 µM; 48 h.
Protocol: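 TE10 ESCC cells (1,000/well, 384-well plates) were treated with Selleck bioactive library compounds at 2 uM alone for 48 h. Viability was read by CellTiter-Glo and expressed relative to DMSO wells. Two technical replicates (A, B).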

Going from `Cn1cc(/C=C/C(=O)c2cccc(F)c2)cc1/C=C/C(=O)NO` to `O=C(/C=C/c1cccc(S(=O)(=O)Nc2ccccc2)c1)NO` [Belinostat (PXD101)], the relative cell viability falls from 1.11 ± 0.077 to 0.216 ± 0.0062.

`O=C(C=Cc1ccccc1)NC(NC(=S)Nc1ccc(Cl)cc1)C(Cl)(Cl)Cl` (stereo unspecified) and `CC(NC(=O)C(Cc1ccccc1)NC(=O)OCc1ccccc1)C(=O)CF` (stereo unspecified) are within error of each other in relative cell viability: 1.07 ± 0.03 for the first, 1.14 ± 0.064 for the second.

First: CC(=O)Oc1cc2c(s1)CCN(C(C(=O)C1CC1)c1ccccc1F)C2 (stereo unspecified) [Prasugrel]
Second: COc1c(N2C[C@@H]3CCCN[C@@H]3C2)c(F)cc2c(=O)c(C(=O)O)cn(C3CC3)c12 [Moxifloxacin HCl]
The relative cell viability of the first is lower: 1.139 ± 0.0097 for the first, 1.18 ± 0.016 for the second.

Going from `COc1cc(Nc2ncc(F)c(Nc3ccc4c(n3)NC(=O)C(C)(C)O4)n2)cc(OC)c1OC` to `COc1cc(Nc2nc3ccccc3nc2NS(=O)(=O)c2ccc(NC(=O)c3ccc(C)c(OC)c3)cc2)cc(OC)c1`, the relative cell viability rises from 0.96 ± 0.015 to 1.15 ± 0.067.

Compared with `COc1cc(Nc2ncc(F)c(Nc3ccc4c(n3)NC(=O)C(C)(C)O4)n2)cc(OC)c1OC` [R406 (free base)], `Cc1ccc(C(=O)Nc2cccc(C(F)(F)F)c2)cc1Nc1nc(-c2cccnc2)nc2c1cnn2C` is higher in relative cell viability: 0.844 ± 0.051 for the first, 1.13 ± 0.043 for the second.

`Cc1c(C(=O)Nc2ccc(N3CCC(N4CCOCC4)CC3)c(C#N)c2)cnn1-c1ccc(Cl)cc1` and `Cc1ccc(NC(=O)c2ccc(CN3CCN(C)CC3)cc2)cc1Nc1nc(-c2cccnc2)cs1` [Masitinib (AB1010)] are the same in relative cell viability: 1.08 ± 0.024 for the first, 1.084 ± 0.0069 for the second.

First: Cc1c(C(=O)Nc2ccc(Oc3ccnc4[nH]cc(-c5ccccc5)c34)c(F)c2)c(=O)n(-c2ccc(F)cc2)n1C
Second: CC(C)(C)c1cc(NC(=O)Nc2ccc(-c3cn4c(n3)sc3cc(OCCN5CCOCC5)ccc34)cc2)no1 [Quizartinib (AC220)]
The relative cell viability of the first is higher: 1 ± 0.027 for the first, 0.594 ± 0.04 for the second.

`Nc1nc(N)c(N=O)c(OCC2CCCCC2)n1` and `CNc1nc(-c2ccc3c(N)n[nH]c3c2)cc(N2C[C@@H](C(=O)NC3CCCCC3)CC[C@H]2C)n1` are within error of each other in relative cell viability: 1.03 ± 0.023 for the first, 1.05 ± 0.037 for the second.

Going from `O=C(Cc1ccccc1)Nc1nnc(CCSCCc2nnc(NC(=O)Cc3ccccc3)s2)s1` to `CC(C)c1nc(CN(C)C(=O)N[C@H](C(=O)N[C@@H](Cc2ccccc2)C[C@H](O)[C@H](Cc2ccccc2)NC(=O)OCc2cncs2)C(C)C)cs1` [Ritonavir], the relative cell viability rises from 0.866 ± 0.049 to 1.13 ± 0.062.

Going from `CCCc1nn(C)c2c(=O)[nH]c(-c3cc(S(=O)(=O)N4CCN(C)CC4)ccc3OCC)nc12` [Sildenafil Citrate] to `CCOc1cc([C@@H](CS(C)(=O)=O)N2C(=O)c3cccc(NC(C)=O)c3C2=O)ccc1OC`, the relative cell viability falls from 1.2 ± 0.029 to 0.887 ± 0.18.

`Cc1ccc(S(=O)(=O)C=CC#N)cc1` and `CC(C)(C)c1ccc(S(=O)(=O)/C=C/C#N)cc1` are within error of each other in relative cell viability: 0.063 ± 0.0047 for the first, 0.0635 ± 0.0029 for the second.

`C[C@]12CC[C@@H]3c4ccc(O)cc4CC[C@H]3[C@@H]1CC[C@@H]2OC(=O)CCC1CCCC1` [Estradiol Cypionate] and `CCCCC(=O)O[C@H]1CC[C@H]2[C@@H]3CCc4cc(O)ccc4[C@H]3CC[C@]12C` [Estradiol valerate] are within error of each other in relative cell viability: 1.13 ± 0.085 for the first, 1.07 ± 0.1 for the second.

`Cn1cc(-c2[nH]c3cc(NC(=O)[C@H](N)C4CCCCC4)cc4c3c2C=NNC4=O)cn1` and `CCc1cc(/C(C)=N/OCc2ccc(C3CCCCC3)c(C(F)(F)F)c2)ccc1CN1CC(C(=O)O)C1` [BAF312 (Siponimod)] are within error of each other in relative cell viability: 1.05 ± 0.075 for the first, 1.1 ± 0.07 for the second.

Going from `CCCC[C@@H](C=O)NC(=O)[C@H](CC(C)C)NC(=O)OCc1ccccc1` [Calpeptin] to `CC(C)C[C@@H](C=O)NC(=O)[C@H](CC(C)C)NC(=O)[C@H](CC(C)C)NC(=O)OCc1ccccc1`, the relative cell viability falls from 1 ± 0.021 to 0.0786 ± 0.0013.

`CCCCC(=O)O[C@]1(C(=O)CO)[C@@H](C)C[C@H]2[C@@H]3CCC4=CC(=O)C=C[C@]4(C)[C@@]3(F)[C@@H](O)C[C@@]21C` [Betamethasone valerate (Betnovate)] and `CC(=O)O[C@]1(C(C)=O)CC[C@H]2[C@@H]3C[C@H](C)C4=CC(=O)C=C[C@]4(C)[C@@]3(F)[C@@H](O)C[C@@]21C` [Fluorometholone Acetate] are within error of each other in relative cell viability: 0.865 ± 0.078 for the first, 0.914 ± 0.099 for the second.

Compared with `O=C(c1cn(Cc2cncn2Cc2ccc(Br)cc2)cc1-c1cccc2ccccc12)N1CCOCC1`, `Cc1cnc(NC(=O)C2=C(O)c3ccccc3S(=O)(=O)N2C)s1` [Meloxicam] is higher in relative cell viability: 0.958 ± 0.015 for the first, 1.11 ± 0.045 for the second.

`O=C(O)c1cc(/N=N/c2ccc(O)c(C(=O)O)c2)ccc1O` [Olsalazine Sodium] and `CC(C)CCNC(=O)[C@H](CC(C)C)NC(=O)[C@H]1O[C@@H]1C(=O)O` [Loxistatin Acid (E-64C)] are within error of each other in relative cell viability: 1.12 ± 0.12 for the first, 1.1 ± 0.019 for the second.

Compared with `CCCCC(C=O)NC(=O)C(CC(C)C)NC(=O)C(CC(C)C)NC(C)=O` (stereo unspecified), `CC(=O)N[C@@H](CC(C)C)C(=O)N[C@@H](CC(C)C)C(=O)N[C@H](C=O)CCCNC(=N)N` [Leupeptin Hemisulfate] is higher in relative cell viability: 0.266 ± 0.011 for the first, 1.09 ± 0.015 for the second.
